PfHsp40 yeast = restores yeast growth despite PfHsp40 toxicity. S. cerevisiae expressing PfHsp40, growth rescue, ATP luminescence. growth rescue, % at 12.5 µM. 0.68% of 340,000 active; in the data active = growth rescue above about 28%, passing the limit was not always enough;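 note: yeast W303a lacking pdr1 and pdr3 grown in galactose medium; growth measured after three days at 30 °C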
Y pestis TopoI = blocks Yersinia pestis topoisomerase I activity; Y. pestis Topo-I cleavage product accumulation, plate reader; activity, % at 10 µM; 0.064% of 360,000 active; in the data active = activity above about 50%, passing the limit was not always enough
ugtP null kill = kills S. aureus RN4220 lacking UgtP | growth inhibition, % (test concentration not listed) | 0.54% of 330,000 active | S. aureus RN4220 ugtP deletion, OD600 growth, 16 h | AID 1259309; in the data active = growth inhibition above about 68%;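 note: plate controls were untreated wells for no effect and antibiotic for full effect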
BJeLR lethal = BJeLR cell viability loss; BJeLR (HRASV12) viability, CellTiter-Glo ATP luminescence, 48 h; inhibition, % (no concentration beside the values); 0.17% of 300,000 active; AID 1554; in the data active = inhibition above about 50%
Sa RN4220 lethal = kills Staphylococcus aureus RN4220 | 0.33% of 330,000 active | inhibition, % (test concentration not listed) | AID 1259311 | S. aureus RN4220 growth, OD600, 16 h; in the data active = inhibition above about 85%;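 note: plate controls were untreated cells for no effect and reference antibiotic for full effect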
PrP 5UTR inh = suppresses PrP 5' UTR mRNA reporter expression. cell-based PrP 5' UTR mRNA reporter, plate reader. inhibition, % (concentration not given with the values). 0.35% of 340,000 active. AID 488862; in the data active = inhibition above about 52%; note: 0 = median of the neutral control wells
* hit, by the source's call; ? = inconclusive; . = not tested or not shown. Rows were chosen to be rich in hits. Some 1.4% of all compounds tested hit in one or more screens of this group.

SMILES | PfHsp40 yeast | Y pestis TopoI | ugtP null kill | BJeLR lethal | Sa RN4220 lethal | PrP 5UTR inh
CC(CN1CCCC1CN1C(N)=NCC1Cc1ccccc1)N1CC(Cc2ccccc2)N(CCCC2CCCC2)C1=N (stereo not drawn) | . | . | 100.0* | . | 100.6* | .
CCOC(=O)CC1c2ccc(C(F)(F)F)cc2S(=O)(=O)N1c1ccccc1 (stereo not drawn) | . | . | 12.2 | . | 13.8 | .
CC(Oc1ccc(Cl)cc1Cl)c1nc(-c2ccc(NC(=O)c3ccncc3)cc2)no1 (stereo not drawn) | -0.5 | -3.0 | -21.5 | 16.7 | -10.7 | -3.7
CNC(=S)NNC(=O)c1sccc1OCc1ccc(Cl)cc1Cl | -0.8 | 0.5 | -1.9 | 5.5 | 1.3 | -25.9
COC(=O)C1=C(c2ccc(F)cc2F)CC2CCC1N2C(=O)N1CCC(O)CC1 (stereo not drawn) | . | . | -3.5 | . | 4.0 | .
COc1cc(C=Nn2c(SC)nnc(C(C)(C)C)c2=O)ccc1O | . | . | 0.3 | . | 4.3 | .
CC1CCN(C(=O)C2CCC(CNc3c(N4CCCCC4)c(=O)c3=O)CC2)CC1 (stereo not drawn) | -1.2 | 3.1 | 4.6 | -1.5 | 1.1 | -21.9
CCC(C)Sc1cccc(-c2nc3ccccn3c2NCc2ccccc2)c1 (stereo not drawn) | 219.3* | -3.7 | 11.2 | . | -0.2 | 8.5
Cc1nc2ccc(NC(=O)COc3cccc(F)c3)cc2s1 | 241.5* | -2.8 | -4.7 | -0.5 | 9.4 | -8.4
Cc1c(C2(O)CCCCC2)[nH]c2ccc(C(F)(F)F)cc12 | 287.2* | -4.4 | . | . | . | -15.6
Cc1ccc(C)c(-c2nnc(NC(=O)C3=COCCO3)o2)c1 | 0.5 | -1.4 | 5.6 | 4.3 | 5.4 | -18.0
CCCNC(=O)N1C2=NC(C(=O)OC)=C(C(=O)OC)C3N(Cc4ccccc4)c4ccccc4[C@]23CC1CO (stereo partly drawn) | . | . | 3.3 | . | 2.1 | .
CCc1ccc(-c2csc3[n+]2CCN3C(C)=O)cc1 | 93.1* | 8.8 | -0.5 | 6.9 | 3.1 | -20.8
Cc1ccc(CN=c2c([N+](=O)[O-])nn(-c3ccc(Cl)cc3)n2O)cc1 | 51.9* | -1.8 | -2.0 | 26.0 | -4.4 | .
COc1cccc(C(=O)Nc2nc(-c3ccccc3)c(-c3ccccc3)o2)c1 | 3.8 | -6.5 | 15.9 | -7.3 | 39.6 | -14.2
O=C(Nc1nc(-c2ccccc2)c(-c2ccccc2)o1)c1ccc(F)cc1 | 417.9* | 4.2 | 96.1* | -6.8 | 99.1* | 10.7
CC[n+]1c(/C=C/N(C)c2ccccc2)oc2ccc(Cl)cc21 | -1.4 | 4.4 | . | 6.7 | . | -3.3
COc1cccc(-c2sc3ccc(OC)cc3c2-c2ccc(OC)cc2F)c1 | 1.1 | -0.1 | 90.0* | . | -0.6 | -38.9
Cc1cc(NS(=O)(=O)c2ccc(NC(=O)CSc3nnc(-c4ccco4)n3Cc3ccco3)cc2)nc(C)n1 | 54.4* | 9.5 | 0.6 | 6.8 | 4.9 | -24.1
COc1ccc(C2CC(O)(c3ccccc3)Oc3cc(OC)c(OC)c(OC)c32)cc1 (stereo not drawn) | -1.7 | -13.5 | 7.8 | 4.4 | 4.6 | -14.7
c1ccc(Nc2cccc(Nc3ccccc3)c2)cc1 | 68.6* | -1.7 | -21.1 | -13.0 | -16.3 | -59.7
O=C(c1ccc(Br)cc1)C(CN1CCOCC1)c1ccccc1 (stereo not drawn) | 0.6 | 17.8 | 100.2* | 22.0 | 92.8* | -2.7
CN1c2ccsc2/C(=N/Nc2ccccc2)CS1(=O)=O | 3.5 | -0.6 | . | -0.2 | . | -46.9
COc1cccc(C2CN(c3ccc(F)cc3F)N=C2c2cccs2)c1OC (stereo not drawn) | 0.0 | 10.3 | 88.0* | -11.0 | -14.1 | -11.0
O=C(c1cccs1)N(Cc1ccco1)c1nc(-c2ccc(F)cc2)cs1 | -0.4 | -1.2 | 91.9* | -1.4 | -16.2 | -15.5
SMILES | PfHsp40 yeast | Y pestis TopoI | ugtP null kill | BJeLR lethal | Sa RN4220 lethal | PrP 5UTR inh
O=C(NC(Cc1ccccc1)C(=O)O)C(=Cc1ccco1)NC(=O)c1ccco1 (stereo not drawn) | . | . | -7.2 | . | -2.4 | .
Cc1ccc(C)c(NC(=S)NNC(=O)c2csc3c2CCC(C)C3)c1 (stereo not drawn) | 62.2* | 11.5 | -17.4 | -5.3 | -8.6 | .
Cc1ccc(Nc2c(-c3ccccn3)nc3cccc(C)n23)cc1 | -0.5 | 15.2 | 100.4* | 37.1 | 100.7* | 25.9
CCOc1ccc(-n2c(Cc3cc(=O)[nH]c(=O)[nH]3)nnc2SCC(=O)NC2CCCC2)cc1 | -0.2 | 2.5 | 0.7 | . | 0.9 | -9.7
Cc1c(OC2OC(CO)C(O)C(O)C2O)c(CO)c(OC2OC(CO)C(O)C(O)C2O)c2c1OC(c1ccccc1)CC2O (stereo not drawn) | . | . | -10.1 | . | 8.8 | .
CCOC1OC(C(=O)N2CCCCCCC2)=CC(c2cn(C(C)=O)c3ccccc23)C1CCCO (stereo not drawn) | . | . | -0.2 | . | 6.2 | .
CC(=NNC(=S)N1CCC1)c1ccccn1 | 34.3* | 1.7 | . | . | . | 30.5
Oc1ccc(Br)cc1-c1cc(-c2ccccc2)n[nH]1 | 21.2 | -23.6 | 72.8 | 0.3 | 3.3 | -10.2
C#CCOCCOCCOCCNc1nc(N2CCN(C(=O)C(C)n3cc(CCCN=C(N)N)nn3)CC2)nc(N2CCN(C(=O)C(C(C)O)n3cc(CCCCN)nn3)CC2)n1 (stereo not drawn) | . | . | -2.7 | . | 3.2 | .
CCN1C(=O)C2C(c3ccc(-c4cccc(Cl)c4)cc3)N[C@@](CC(C)C)(C(=O)OC)C2C1=O (stereo partly drawn) | . | . | 19.9 | . | -3.5 | .
COc1ccc(-c2cc(-c3cc(OC)ccc3O)[nH]n2)cc1 | ? | 0.8 | 1.1 | -10.4 | 1.0 | -55.9
O=C1C=C(c2ccccc2)C[C@H](c2cccs2)[C@H]1n1nnc([N+](=O)[O-])n1 | -0.3 | -14.9 | 100.4* | 62.2* | 59.2 | -55.0
O=C(O)c1ccccc1 | -1.8 | -2.7 | 8.9 | . | 0.4 | -8.2
COc1ccccc1C1=CC(=O)CC(c2ccc3c(c2)OCO3)C1 (stereo not drawn) | . | . | 6.4 | . | 6.6 | .
C=CCC[C@@H](Cc1ccc(F)cc1)C(=O)OC[C@@H]1CCCN1C(=O)[C@H](CC=C)CC(=O)N[C@H](CO)Cc1ccccc1 | 45.4* | 9.8 | . | . | . | -23.5
O=C(Nc1nc(NC(=O)c2ccco2)n(-c2ccccc2)n1)c1ccccc1 | -0.7 | 5.3 | 75.7 | 23.9 | 92.1* | 18.9
Cc1nn(-c2ccccc2)c(C)c1/C=N/NC(=O)c1cc(-c2ccc(Br)s2)[nH]n1 | -2.2 | -8.4 | . | 20.1 | . | -12.5
O=C(CN1C(=O)c2ccccc2S1(=O)=O)c1cccc(Br)c1 | -0.4 | 25.4 | 11.5 | 4.2 | 2.5 | 51.6
COc1c(O)c(=O)n2c3ccccc3c3ccnc1c32 | 66.3* | -1.6 | -0.1 | 6.0 | 2.5 | -9.1
FC(F)(F)c1ccc(Cl)c(NC(=S)NN=Cc2ccccc2C(F)(F)F)c1 | . | . | 86.1* | . | 5.6 | .
CCn1cc(C(=O)O)c(=O)c2cc(F)c(N3CCN(C(=S)NC(=O)c4ccc(OC)cc4)CC3)cc21 | 0.2 | 12.2 | 98.9* | 2.7 | 98.8* | -9.8
COc1ccc(C2CC=C(C(=O)O)CN2S(=O)(=O)c2ccc(Cl)cc2)cc1 (stereo not drawn) | . | . | 9.4 | . | 9.2 | .
CCCCCCCCNC(=O)/C(C#N)=C/c1ccccc1[N+](=O)[O-] | 354.5* | 11.6 | 91.1* | 1.1 | 67.4 | -5.3
CCN(CC)C(=S)SSC(=S)N(CC)CC | -3.6 | 2.8 | 99.4* | 0.1 | 28.4 | 15.0
Cn1nnnc1N=N/C(=N/Nc1ccccc1)c1ccccc1 | 233.7* | -5.2 | . | 66.1* | . | 13.3
